Results on 7 compounds are retold here after ChEMBL document CHEMBL1961873, “Compounds: GSK PKIS; Assays: Nanosyn kinase panel” (2012).

In assay [1] the target is Tyrosine-protein kinase Fyn (Homo sapiens) (UniProt P06241). To be noted: at 1 µM.
Assay [2] addresses Tyrosine-protein kinase HCK (Homo sapiens) (UniProt P08631). To be noted: at 0.1 µM.
For assay [3] the target is unchanged. To be noted: at 1 µM.
Assay [4] deals with Insulin-like growth factor 1 receptor (Homo sapiens) (UniProt P08069). The following applies: at 0.1 µM.
Chain of Insulin-like growth factor 1 receptor (Homo sapiens) (P08069 31-736 limits assumed): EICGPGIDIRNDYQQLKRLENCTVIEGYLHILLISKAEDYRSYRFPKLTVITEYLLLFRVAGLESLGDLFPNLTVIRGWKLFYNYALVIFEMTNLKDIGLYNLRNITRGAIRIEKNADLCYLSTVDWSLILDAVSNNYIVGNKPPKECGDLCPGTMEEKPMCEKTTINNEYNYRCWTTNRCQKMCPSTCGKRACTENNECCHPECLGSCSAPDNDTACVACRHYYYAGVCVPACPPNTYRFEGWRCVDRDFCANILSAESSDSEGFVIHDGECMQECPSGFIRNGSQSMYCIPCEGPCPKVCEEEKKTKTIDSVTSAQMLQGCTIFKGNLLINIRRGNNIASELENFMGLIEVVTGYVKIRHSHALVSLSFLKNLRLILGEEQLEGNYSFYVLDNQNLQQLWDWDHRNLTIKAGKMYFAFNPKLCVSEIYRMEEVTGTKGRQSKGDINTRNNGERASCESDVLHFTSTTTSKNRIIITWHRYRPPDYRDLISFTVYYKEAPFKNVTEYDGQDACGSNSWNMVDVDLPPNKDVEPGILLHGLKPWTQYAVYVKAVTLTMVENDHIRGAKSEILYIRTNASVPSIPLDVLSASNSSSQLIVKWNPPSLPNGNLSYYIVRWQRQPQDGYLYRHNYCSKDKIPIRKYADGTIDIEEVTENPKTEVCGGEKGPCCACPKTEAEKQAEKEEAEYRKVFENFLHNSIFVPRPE
Chain of Insulin-like growth factor 1 receptor (Homo sapiens) (P08069 741-1367 limits assumed): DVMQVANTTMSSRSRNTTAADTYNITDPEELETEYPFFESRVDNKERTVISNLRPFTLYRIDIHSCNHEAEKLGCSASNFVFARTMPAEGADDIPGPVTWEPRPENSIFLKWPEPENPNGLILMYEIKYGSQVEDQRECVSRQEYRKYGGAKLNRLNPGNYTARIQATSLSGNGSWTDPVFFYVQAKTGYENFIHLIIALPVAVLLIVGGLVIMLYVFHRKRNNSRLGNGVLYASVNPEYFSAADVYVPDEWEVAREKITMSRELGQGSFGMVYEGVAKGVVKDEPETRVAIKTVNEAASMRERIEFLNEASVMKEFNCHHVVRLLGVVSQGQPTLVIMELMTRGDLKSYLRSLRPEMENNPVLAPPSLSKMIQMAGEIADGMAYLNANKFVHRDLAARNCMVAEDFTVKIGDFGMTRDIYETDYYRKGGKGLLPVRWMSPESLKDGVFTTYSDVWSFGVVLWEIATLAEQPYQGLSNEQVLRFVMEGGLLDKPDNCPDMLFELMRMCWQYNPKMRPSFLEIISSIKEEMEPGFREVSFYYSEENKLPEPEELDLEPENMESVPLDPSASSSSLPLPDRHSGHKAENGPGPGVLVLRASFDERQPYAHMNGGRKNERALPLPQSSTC
Assay [5] shares this target. The following applies: at 1 µM.
In assay [6] the target is Insulin receptor (Homo sapiens) (UniProt P06213). The following applies: at 0.1 µM.
For assay [7] the target is unchanged. The following applies: at 1 µM.
In assay [8] the target is Insulin receptor-related protein (Homo sapiens) (UniProt P14616). To be noted: at 0.1 µM.
Chain of Insulin receptor-related protein (Homo sapiens) (P14616 27-742 limits assumed): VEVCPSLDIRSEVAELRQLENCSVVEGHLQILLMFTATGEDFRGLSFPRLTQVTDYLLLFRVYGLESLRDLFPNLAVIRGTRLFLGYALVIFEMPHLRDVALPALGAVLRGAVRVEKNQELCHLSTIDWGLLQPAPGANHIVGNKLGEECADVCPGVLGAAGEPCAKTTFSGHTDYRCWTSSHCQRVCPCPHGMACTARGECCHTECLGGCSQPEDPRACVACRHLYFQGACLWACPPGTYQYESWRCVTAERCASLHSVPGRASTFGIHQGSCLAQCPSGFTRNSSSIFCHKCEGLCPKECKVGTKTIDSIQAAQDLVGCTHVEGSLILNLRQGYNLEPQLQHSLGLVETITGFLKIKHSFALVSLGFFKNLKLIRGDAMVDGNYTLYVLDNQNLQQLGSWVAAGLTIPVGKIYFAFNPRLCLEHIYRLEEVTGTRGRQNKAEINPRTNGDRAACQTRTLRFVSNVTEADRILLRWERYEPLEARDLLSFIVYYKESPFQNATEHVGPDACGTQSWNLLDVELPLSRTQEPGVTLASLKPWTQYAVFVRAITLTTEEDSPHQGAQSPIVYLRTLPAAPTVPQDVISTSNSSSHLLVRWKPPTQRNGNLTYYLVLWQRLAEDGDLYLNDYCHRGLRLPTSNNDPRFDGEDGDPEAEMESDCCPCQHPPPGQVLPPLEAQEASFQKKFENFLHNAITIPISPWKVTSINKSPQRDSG
Chain of Insulin receptor-related protein (Homo sapiens) (P14616 747-1297 limits assumed): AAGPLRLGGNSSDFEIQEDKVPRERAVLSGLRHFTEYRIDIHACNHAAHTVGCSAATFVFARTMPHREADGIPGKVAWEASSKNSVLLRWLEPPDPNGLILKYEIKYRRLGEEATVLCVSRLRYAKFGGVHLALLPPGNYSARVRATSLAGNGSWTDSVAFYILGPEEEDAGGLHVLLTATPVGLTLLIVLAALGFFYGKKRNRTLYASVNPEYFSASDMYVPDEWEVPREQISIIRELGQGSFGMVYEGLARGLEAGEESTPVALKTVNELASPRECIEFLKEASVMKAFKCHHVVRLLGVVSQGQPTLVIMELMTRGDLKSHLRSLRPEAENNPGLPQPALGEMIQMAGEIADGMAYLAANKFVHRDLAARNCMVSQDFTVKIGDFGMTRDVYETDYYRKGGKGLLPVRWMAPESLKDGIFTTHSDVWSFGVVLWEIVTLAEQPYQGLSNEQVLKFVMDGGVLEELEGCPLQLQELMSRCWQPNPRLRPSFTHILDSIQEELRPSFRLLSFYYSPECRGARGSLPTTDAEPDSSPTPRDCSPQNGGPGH
For assay [9] the target is unchanged. The following applies: at 1 µM.
For assay [10], the target named is T1, Tyrosine-protein kinase ITK/TSK (Homo sapiens) (UniProt Q08881).
T1 sequence (whole entry): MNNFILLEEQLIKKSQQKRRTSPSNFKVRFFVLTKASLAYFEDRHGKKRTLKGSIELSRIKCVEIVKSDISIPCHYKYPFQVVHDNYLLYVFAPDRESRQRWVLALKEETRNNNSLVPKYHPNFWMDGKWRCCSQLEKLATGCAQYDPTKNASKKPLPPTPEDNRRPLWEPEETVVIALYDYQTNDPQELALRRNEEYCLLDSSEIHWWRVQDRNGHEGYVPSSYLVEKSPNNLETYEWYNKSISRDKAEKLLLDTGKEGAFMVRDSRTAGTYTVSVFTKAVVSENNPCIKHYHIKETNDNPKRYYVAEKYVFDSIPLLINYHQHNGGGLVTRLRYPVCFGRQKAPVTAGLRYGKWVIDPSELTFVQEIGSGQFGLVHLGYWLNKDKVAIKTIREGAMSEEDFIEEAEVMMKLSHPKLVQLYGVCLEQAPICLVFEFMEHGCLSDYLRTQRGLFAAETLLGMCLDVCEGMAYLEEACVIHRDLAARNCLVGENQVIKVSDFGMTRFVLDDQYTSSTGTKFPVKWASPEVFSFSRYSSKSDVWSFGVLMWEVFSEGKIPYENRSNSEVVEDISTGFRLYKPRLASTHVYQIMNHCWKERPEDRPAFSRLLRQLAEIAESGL
To be noted: at 0.1 µM.

Assay [11] addresses T1, Tyrosine-protein kinase ITK/TSK (Homo sapiens). The following applies: at 1 µM.
For assay [12], the target named is Tyrosine-protein kinase JAK1 (Homo sapiens) (UniProt P23458). To be noted: at 0.1 µM.
Assay [13] has the same target. The following applies: at 1 µM.
Assay [14] concerns the target Tyrosine-protein kinase JAK2 (Homo sapiens) (UniProt O60674). To be noted: at 0.1 µM.
Assay [15] shares this target. To be noted: at 1 µM.
The target of assay [16] is T2, Tyrosine-protein kinase JAK3 (Homo sapiens) (UniProt P52333).
T2 sequence (whole entry): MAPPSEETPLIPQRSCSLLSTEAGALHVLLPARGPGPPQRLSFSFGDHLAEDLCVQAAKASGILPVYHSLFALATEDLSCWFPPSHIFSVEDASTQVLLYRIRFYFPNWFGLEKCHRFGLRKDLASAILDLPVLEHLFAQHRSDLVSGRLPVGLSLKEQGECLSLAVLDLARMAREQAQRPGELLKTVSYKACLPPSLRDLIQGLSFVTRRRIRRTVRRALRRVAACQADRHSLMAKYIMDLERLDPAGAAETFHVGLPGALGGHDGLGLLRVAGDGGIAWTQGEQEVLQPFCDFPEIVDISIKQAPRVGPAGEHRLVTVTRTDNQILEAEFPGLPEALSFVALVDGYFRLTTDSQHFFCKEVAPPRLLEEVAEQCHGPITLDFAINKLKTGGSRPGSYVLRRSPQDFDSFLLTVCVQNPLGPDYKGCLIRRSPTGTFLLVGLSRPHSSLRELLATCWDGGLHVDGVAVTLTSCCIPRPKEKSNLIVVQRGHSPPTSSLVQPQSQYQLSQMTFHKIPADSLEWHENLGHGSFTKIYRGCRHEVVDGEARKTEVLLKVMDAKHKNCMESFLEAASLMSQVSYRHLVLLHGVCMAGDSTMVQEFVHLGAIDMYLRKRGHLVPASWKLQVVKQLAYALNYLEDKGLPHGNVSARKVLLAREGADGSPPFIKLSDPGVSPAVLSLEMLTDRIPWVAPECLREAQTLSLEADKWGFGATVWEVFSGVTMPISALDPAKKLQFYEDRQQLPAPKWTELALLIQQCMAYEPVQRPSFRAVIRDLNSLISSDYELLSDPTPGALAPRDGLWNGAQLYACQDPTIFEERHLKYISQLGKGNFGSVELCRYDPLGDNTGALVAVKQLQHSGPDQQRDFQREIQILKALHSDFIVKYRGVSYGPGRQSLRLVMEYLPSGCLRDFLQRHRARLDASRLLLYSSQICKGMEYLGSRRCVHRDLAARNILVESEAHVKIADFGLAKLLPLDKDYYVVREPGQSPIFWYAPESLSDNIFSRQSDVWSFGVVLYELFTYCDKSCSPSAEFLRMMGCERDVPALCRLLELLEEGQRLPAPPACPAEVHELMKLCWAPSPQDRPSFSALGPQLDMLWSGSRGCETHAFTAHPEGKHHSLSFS
To be noted: at 0.1 µM.

In assay [17] the target is T2, Tyrosine-protein kinase JAK3 (Homo sapiens). The following applies: at 1 µM.
Assay [18] has as its target Vascular endothelial growth factor receptor 2 (Homo sapiens) (UniProt P35968). To be noted: at 0.1 µM.
The target is the same in assay [19]. The following applies: at 1 µM.
The target of assay [20] is Mast/stem cell growth factor receptor Kit (Homo sapiens) (UniProt P10721). To be noted: at 0.1 µM.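 Also: values are mean inhibition of KIT, from the GSK PKIS dataset.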

Chain of Tyrosine-protein kinase JAK2 (Homo sapiens) (O60674 whole entry): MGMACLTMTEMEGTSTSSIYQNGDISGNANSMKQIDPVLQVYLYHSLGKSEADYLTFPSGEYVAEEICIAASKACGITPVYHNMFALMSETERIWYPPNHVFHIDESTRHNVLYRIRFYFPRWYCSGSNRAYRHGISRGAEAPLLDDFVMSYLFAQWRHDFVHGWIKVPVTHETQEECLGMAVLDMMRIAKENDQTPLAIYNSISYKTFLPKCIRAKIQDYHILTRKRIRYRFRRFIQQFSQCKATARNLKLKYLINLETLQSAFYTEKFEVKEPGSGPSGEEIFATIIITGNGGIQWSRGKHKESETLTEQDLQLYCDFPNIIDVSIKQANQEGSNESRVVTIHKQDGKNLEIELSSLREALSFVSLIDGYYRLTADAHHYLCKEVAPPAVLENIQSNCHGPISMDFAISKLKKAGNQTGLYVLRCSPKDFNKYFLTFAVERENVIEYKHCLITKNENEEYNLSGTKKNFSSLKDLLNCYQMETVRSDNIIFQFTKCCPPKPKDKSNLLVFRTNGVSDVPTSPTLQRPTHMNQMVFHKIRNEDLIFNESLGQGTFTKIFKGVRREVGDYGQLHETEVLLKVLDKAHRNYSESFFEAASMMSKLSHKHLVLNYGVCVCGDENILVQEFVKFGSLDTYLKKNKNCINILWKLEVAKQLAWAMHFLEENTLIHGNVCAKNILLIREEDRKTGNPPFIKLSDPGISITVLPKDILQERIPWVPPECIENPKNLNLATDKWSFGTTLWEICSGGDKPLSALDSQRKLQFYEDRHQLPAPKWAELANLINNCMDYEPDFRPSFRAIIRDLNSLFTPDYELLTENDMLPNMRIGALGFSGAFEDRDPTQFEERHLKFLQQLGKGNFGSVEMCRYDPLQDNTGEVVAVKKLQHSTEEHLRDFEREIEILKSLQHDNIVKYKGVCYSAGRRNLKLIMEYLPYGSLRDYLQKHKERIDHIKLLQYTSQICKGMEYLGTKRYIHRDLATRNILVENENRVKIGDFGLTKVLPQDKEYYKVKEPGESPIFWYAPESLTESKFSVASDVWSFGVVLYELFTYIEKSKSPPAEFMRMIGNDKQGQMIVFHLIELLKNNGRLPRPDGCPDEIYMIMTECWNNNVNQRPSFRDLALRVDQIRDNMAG
Chain of Tyrosine-protein kinase HCK (Homo sapiens) (P08631 2-526 limits assumed): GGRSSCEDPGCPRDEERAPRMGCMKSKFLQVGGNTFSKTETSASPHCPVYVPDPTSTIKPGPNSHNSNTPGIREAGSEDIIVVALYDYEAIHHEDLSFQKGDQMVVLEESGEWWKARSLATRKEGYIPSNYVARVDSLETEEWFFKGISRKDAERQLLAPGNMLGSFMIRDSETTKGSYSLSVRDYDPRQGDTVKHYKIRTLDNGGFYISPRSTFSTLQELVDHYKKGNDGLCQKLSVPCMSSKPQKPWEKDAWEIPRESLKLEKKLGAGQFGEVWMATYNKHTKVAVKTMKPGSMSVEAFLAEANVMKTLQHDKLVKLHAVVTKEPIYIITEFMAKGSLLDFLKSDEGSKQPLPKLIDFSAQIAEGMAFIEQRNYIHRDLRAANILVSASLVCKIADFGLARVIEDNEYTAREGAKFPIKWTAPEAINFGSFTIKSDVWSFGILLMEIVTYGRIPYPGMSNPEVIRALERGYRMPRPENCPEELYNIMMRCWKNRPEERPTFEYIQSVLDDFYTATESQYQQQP
Chain of Tyrosine-protein kinase Fyn (Homo sapiens) (P06241 2-537 limits assumed): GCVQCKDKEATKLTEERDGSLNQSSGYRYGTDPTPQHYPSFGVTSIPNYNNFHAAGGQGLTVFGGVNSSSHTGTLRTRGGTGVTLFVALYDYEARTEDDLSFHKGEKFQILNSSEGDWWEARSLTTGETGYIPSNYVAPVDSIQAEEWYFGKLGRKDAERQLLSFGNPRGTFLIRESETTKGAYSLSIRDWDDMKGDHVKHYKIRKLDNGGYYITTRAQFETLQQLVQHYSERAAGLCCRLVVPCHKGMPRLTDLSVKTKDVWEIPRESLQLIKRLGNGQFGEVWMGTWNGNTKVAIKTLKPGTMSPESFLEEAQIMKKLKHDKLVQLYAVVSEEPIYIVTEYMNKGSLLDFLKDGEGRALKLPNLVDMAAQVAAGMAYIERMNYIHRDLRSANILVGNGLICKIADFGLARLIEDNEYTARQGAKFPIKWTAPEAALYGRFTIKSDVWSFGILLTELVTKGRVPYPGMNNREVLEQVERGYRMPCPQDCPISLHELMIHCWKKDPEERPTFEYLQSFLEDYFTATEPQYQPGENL

Regarding `COc1cc2ncnc(Nc3ccc4c(cnn4Cc4ccccc4)c3)c2cc1OC`, the inhibition in assay [1] is 35.7%; in assay [2], 11.4%; in assay [3], 48.5%; in [4], -1.14%; in assay [5] it was -0.72%; in assay [6], 2.75%. Also, the inhibition in assay [7] turned out to be 3.75%; in [8] it was 0.39%; in assay [9] it was 2.09%; in assay [10], 0.88%; in [11], 1.9%; in assay [12], 4.18%. Moreover, the inhibition in [13] is 2.43%; in [14] it was 1.01%; in assay [15], 1.11%; in assay [16] it was -1.67%; in assay [17], 1.82%; in assay [18], 6.63%. The inhibition in [19] was determined as 47.6%; in assay [20] it was 2.37%.
In the case of `Cc1cc(O)cc(C)c1/C=C/c1cncc(C(=O)N(C)C)c1`, the inhibition is 4.2% in assay [1]; 4.54% in [2]; 10.8% in assay [3]; 2.54% in [4]; 5.15% in [5]; 2.68% in assay [6]. For the same compound, the inhibition in assay [7] was found to be 0.32%; in [8] it was 2.71%; in assay [9], 1%; in [10], 1.43%; in [11] it was 1.94%; in assay [12] it was 4.52%. Further, the inhibition in assay [13] was 5.42%; in assay [14], 1.7%; in assay [15], 3.22%; in [16], -0.76%; in [17], 1.31%; in assay [18], 7.06%. The inhibition came to 12.3% in assay [19] and 4.12% in [20].
With `CS(=O)(=O)Nc1cccc(-c2ccc3c(NC(=O)C4CC4)n[nH]c3c2)c1`, the inhibition was 3.25% in [1]; 3.53% in [2]; 3.03% in assay [3]; 1.3% in assay [4]; -1.63% in assay [5]; 2.96% in assay [6]. For the same compound, the inhibition was 4.14% in [7]; -0.36% in [8]; -1.26% in [9]; 0.53% in [10]; 1.71% in [11]; 0.09% in assay [12]. Also, the inhibition in assay [13] was 0.48%; in [14], 0.43%; in [15], 1.32%; in assay [16], -0.13%; in [17] it was 2.96%; in [18], 1.1%. Also, the inhibition in assay [19] was 7.91%; in [20], -1.41%.
With `CN(C)c1cc2c(Nc3ccc4c(cnn4Cc4ccccc4)c3)ncnc2cn1`, the inhibition stood at 15.3% in assay [1]; 7.12% in assay [2]; 19.9% in [3]; 0.45% in [4]; 2.94% in assay [5]; 5.08% in assay [6]. The inhibition in [7] was 6.13%; in [8], 1.7%; in [9], 0.35%; in [10], 1.37%; in [11], 0.99%; in [12], 3.23%. Also, the inhibition is -0.82% in [13]; 0.91% in assay [14]; 2.18% in assay [15]; -0.53% in assay [16]; 0.54% in [17]; 4.41% in assay [18]. In addition, the results for the inhibition in [19] and in assay [20] were 18.2% and 3.49%, respectively.
Consider `COC(=O)Nc1nc2cc(Oc3ccc(NC(=O)Nc4cccc(Br)c4)cc3)ccc2[nH]1`, for which the inhibition is 9.52% in assay [1]; 6.2% in assay [2]; 6.79% in assay [3]; 3.08% in assay [4]; 2.4% in assay [5]; 1.48% in [6]. For the same compound, the inhibition in assay [7] is 5.63%; in [8], 1.82%; in assay [9], -1.05%; in assay [10], 1.01%; in [11] it was 1.87%; in [12], 5.36%. The inhibition in assay [13] is 11.8%; in [14] it was 1.09%; in assay [15], 3.06%; in assay [16], -0.45%; in assay [17], 1.27%; in [20], 84.5%.
In the case of `Nc1ccc(C#Cc2cncnc2Nc2ccc(OCc3cccc(F)c3)c(Cl)c2)cc1`, the inhibition was 1.14% in [1]; 4.6% in [2]; 5.04% in assay [3]; 1.78% in assay [4]; -0.29% in assay [5]; 1.22% in [6]. Further, the inhibition in assay [7] amounted to 2.12%; in [8], 2.27%; in [9] it was 2.76%; in assay [10], 0.59%; in assay [11], 1.02%; in assay [12], 0.18%. In addition, the inhibition in assay [13] is 0.58%; in assay [14] it was 0.74%; in assay [15], 0.43%; in [16] it was -2.62%; in assay [17], -0.39%; in assay [18] it was 1.13%. In addition, the inhibition came out at 5.84% in assay [19] and 5.48% in [20].
As for `CCCN1CCCC(c2ccc(Nc3nc(Nc4cc(F)ccc4C(N)=O)c4cc[nH]c4n3)c(OC)c2)C1` (stereo not drawn), the inhibition was 16.1% in assay [1]; 7.06% in [2]; 11.9% in assay [3]; 93% in assay [4]; 94.8% in [5]; 98.9% in assay [6]. For the same compound, the inhibition in [7] was 96.2%; in assay [8], 93.7%; in [9] it was 97%; in assay [10], 2.35%; in assay [11], 6%; in [12] it was -0.47%. For the same compound, the inhibition in assay [13] is -0.81%; in [14], 1.82%; in assay [15], 2.51%; in [16], -1.48%; in [17] it was -3.27%; in assay [18], 7.45%. The inhibition in assay [19] came out at 16.6%; in assay [20], 8.98%.
